Compounds with a hit are over-represented: about 9.2% of the library has one in this group of screens.
ELG1 genotoxic = induces genotoxicity in HEK293T cells with luciferase-tagged ELG1 | 330,000 tested, 1.3% active | HEK293T ELG1-luciferase reporter, luminescence, 16 h | Potency, µM (series often up to 46 µM), for inactives: at the top dose activity change, positive = activation, usual class: activators; further: % of control where 0% means no effect; nearly all actives have a fitted effect of over 60% in size
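Genotoxicity was scored as increased ELG1-luciferase reporter signal, measured by ONE-Glo luminescence (30 min, room temperature). Compound or vehicle exposure of the HEK293T reporter cells lasted 16 hr at 37°C.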
Rab9 promoter act = Rab9 promoter activation; Huh7 Rab9 promoter-luciferase reporter, luminescence, 24 h; 320,000 tested, 2.8% active; Potency, µM (highest dose often 9.22 µM), inactives show at the top dose activation, negative = inhibition, hits mostly activators; further: % of control where 0% means no effect; nearly all actives have a fitted effect of over 60% in size
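Stable Rab9-luc Huh7, 1500 cells/well, 2 h settle; cmpd in DMSO, 24 h, 37 °C/5% CO2; luciferase reagent 10 min RT; luminescence.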
FLuc modulator = counter-screen for miR-21 project: firefly luciferase inhibitors or activators. 360,000 tested, 6.9% active. P08659. AID 588342. purified FLuc, Km substrates, luminescence inhibition. Potency, µM (series often up to 57.5 µM), inactives show at the highest dose activity change, negative = inhibition, actives largely listed as inhibitors;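 further: plate controls were vehicle for no effect and reference inhibitor for full effect; nearly all actives have a fitted effect of over 55% in size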
Target sequence (P08659 whole entry, looked up): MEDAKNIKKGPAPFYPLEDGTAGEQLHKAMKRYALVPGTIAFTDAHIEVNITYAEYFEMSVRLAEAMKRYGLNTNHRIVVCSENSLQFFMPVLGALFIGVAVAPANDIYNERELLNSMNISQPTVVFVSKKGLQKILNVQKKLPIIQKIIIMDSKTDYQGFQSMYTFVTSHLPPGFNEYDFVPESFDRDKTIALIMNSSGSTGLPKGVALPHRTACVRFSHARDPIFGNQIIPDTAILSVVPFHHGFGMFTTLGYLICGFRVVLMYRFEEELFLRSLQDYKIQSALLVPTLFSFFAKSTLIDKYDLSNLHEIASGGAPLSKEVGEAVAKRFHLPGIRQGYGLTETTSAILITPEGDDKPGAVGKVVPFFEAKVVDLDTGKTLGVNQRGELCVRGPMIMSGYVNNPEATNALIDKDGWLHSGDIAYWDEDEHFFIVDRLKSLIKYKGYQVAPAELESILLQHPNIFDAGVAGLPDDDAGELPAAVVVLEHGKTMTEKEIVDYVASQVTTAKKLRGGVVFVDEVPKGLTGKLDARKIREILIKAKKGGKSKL
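Purified P. pyralis luciferase, 10 nM final, with Km-level 10 uM D-luciferin and 10 uM ATP in 50 mM Tris acetate pH 7.5, 10 mM Mg acetate, 0.01% Tween-20, 0.05% BSA; 6-point qHTS titration about 60 µM downward; luminescence read.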
SMN2 splice up = enhancers of SMN2 splice variant expression. AID 1458. HEK293 SMN2-luciferase splicing reporter, luminescence, 30-36 h. 210,000 tested, 2.8% active. Potency, µM (top dose mostly 46.1 µM), for the others: top-dose activity change, positive = activation, hits mostly activators; further: % of control where 0% means no effect; nearly all actives have a fitted effect of over 55% in size
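HEK293 cells carry an SMN2 […]–luciferase reporter in which exon 7 inclusion puts luciferase in frame. Cells were plated 10-12 h before compound addition, then incubated 30-36 h at 37C. ONE-Glo luminescence was read; sodium butyrate at 4.5 mM final served as control.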
ELG1 repair inh = blocks ELG1-dependent DNA repair in HEK293T cells; HEK293T ELG1-luciferase reporter, luminescence, 16 h; DNA damage induced by 5-fluorouridine; Potency, µM (titrated, usually from 46.1 µM), inactives show at the highest dose activity change, negative = inhibition, usual class: inhibitors; 330,000 tested, 2.3% active; further: on the % scale 0 is the no-effect control and ±100 the full control effect; nearly all actives have a fitted effect of over 55% in size
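In this reporter screen, reduction of luminescence relative to DMSO vehicle indicated activity. Compounds and 5-fluorouridine were added together to 2,000 cells per well, incubated for 16 hr at 37 °C, then developed with ONE-Glo.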
NPC1 prom act = activates the NPC1 promoter; Potency, µM (top dose mostly 9.22 µM), for the others: at the top dose activation, most hits filed as activators; 320,000 tested, 2.4% active; Huh7 NPC1 promoter luciferase reporter, 24 h; AID 485313; further: % of control where 0% means no effect; nearly all actives have a fitted effect of over 60% in size
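Luminescence read-out of NPC1 promoter-driven luciferase in stably transfected Huh7 cells; compounds delivered in DMSO and left 24 h at 37C, 5% CO2, qHTS titration format.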
Numbers without * were called inactive; ? = inconclusive; / = no result given; [ ] = another dose, or the depositor's remark. The call rests on the fitted dose curve; in most records, active means well fitted curve in the direction sought with a large enough effect; inconclusive means small, poorly fitted or top-dose-only effect, or another doubt; inactive means no such curve, though single readings can be large; an effect the other way counts as inactive or inconclusive. Potency means the concentration at half of the fitted maximal effect.

SMILES | ELG1 genotoxic | Rab9 promoter act | FLuc modulator | SMN2 splice up | ELG1 repair inh | NPC1 prom act
Cc1ccc(-c2noc(C3CCCN(S(=O)(=O)c4ccc5ccccc5c4)C3)n2)o1 (stereo not drawn) | 5% | -7% | ? | -13% | -14% | 0%
CSc1nnc(C(C)c2ncc(C(F)(F)F)cc2Cl)n1C (stereo not drawn) | -2% | -34% | 0% | 10% | -8% | -1%
Cc1ccc(C=C2C(=O)c3ccccc3C2=O)o1 | 8% | 1% | 0.48µM* | -8%[1.84 µM] | ? | 2%
O=C(Nc1ccc2nc(-c3ccc(Br)o3)[nH]c2c1)c1cccs1 | -1% | 23% | 4.3µM* | -13% | 9% | 0%
Cc1cccc(OCc2nc3ccccc3n2C)c1 | ? | ? | 24µM* | / | ? | ?
CCOc1ccc2nc(NC(=O)CSc3ccccc3)sc2c1 | 13% | 12% | 21µM* | ? | 6% | 22%
COc1ccc(C2CC(c3ccc(OC)cc3O)=NN2C(=O)c2ccccc2)cc1 (stereo not drawn) | 0% | 5% | 4% | / | -29% | -4%
Cc1ccc(SCCNC(=O)CN(c2ccccc2)S(=O)(=O)N(C)C)cc1 | / | / | -2% | -12% | / | /
O=C(CSc1nnc2[nH]c(=O)cc(-c3ccccc3)n12)Nc1cc(C(F)(F)F)ccc1Cl | / | / | 0.21µM* | / | / | /
Cc1ccc(NC(=O)c2ccc(NC(=O)C3CCCCC3C(=O)O)cc2)cc1 (stereo not drawn) | 11% | -1% | 17µM* | / | ? | -3%
CC(=O)[C@H]1CC[C@@H]2[C@H]3CC=C4C[C@@H](O)CC[C@]4(C)[C@H]3CC[C@]12C | / | / | / | -4%[20.6 µM] | / | /
COc1ccc(C(=O)SC2=NCCS2)cc1OC | -1% | 2% | 1% | / | 11% | 0%
COc1ccc(CNC(=O)C(C)n2nc(C)c3sc4ccccc4c3c2=O)cc1OC (stereo not drawn) | / | / | -2% | / | / | /
Cc1ccccc1C(=O)N1CCc2c([nH]c3ccccc23)C1C(F)(F)F (stereo not drawn) | -2% | -1% | 0% | / | 13µM* | -3%
CCC(C)NC(=O)c1sc2nc(C)c(C(=O)Nc3ccc(C)cc3C)c(-c3ccc(Br)cc3)c2c1N (stereo not drawn) | / | / | -2% | 17% | / | /
C=C(C)CNC(=O)CCc1nnc(Cc2cccc(C(F)(F)F)c2)o1 | 18µM* | ? | 21µM* | 11µM* | ? | 20%
Cc1csc(NC(=O)c2ccc3nc[nH]c3c2)n1 | 11% | 0.5µM* | 4.3µM* | / | ? | ?
O=C(Nc1ccc(F)cc1)c1cn(-c2ccccc2)nc1-c1ccncc1 | -7% | -1% | -4% | -7% | 21µM* | -8%
Cc1ccc(Cl)cc1N1CCN(C(=O)c2ccc3c(c2)N(Cc2ccccc2F)C(=O)c2ccccc2S3(=O)=O)CC1 | / | / | 1% | -2% | / | /
Cc1ccccc1/C=N/N=C1/NC(=O)CCS1 | 10% | 1% | ? | / | ? | 16%
COc1ccc(C2=Nc3cccc4cccc(c34)N2)cc1 | 0% | -26% | 5.4µM* | 4% | 15% | 5%
Cc1ccc(-c2noc(COC(=O)c3ccco3)n2)cc1 | 12% | 4% | 9.5µM* | / | ? | 20%
C=CC(C1=CC(=O)C(OC)=C(OC)C1=O)c1ccccc1 (stereo not drawn) | / | / | / | 1% | / | /
COC(=O)/N=C(/Cc1ccc(OC)cc1)c1ccc(OC)cc1 | 8% | 17% | 0.76µM* | / | ? | 18%
COc1cc(NC(=O)c2cnc(N)o2)cc(C(=O)Nc2cccc(C(F)(F)F)c2)c1 | -13% | -6% | 21µM* | / | 15µM* | -3%
SMILES | ELG1 genotoxic | Rab9 promoter act | FLuc modulator | SMN2 splice up | ELG1 repair inh | NPC1 prom act
COc1cc(NC(=O)CN2C(=O)CCc3cc(Br)ccc32)cc(OC)c1OC | / | / | -7% | / | / | /
CC(=O)c1cccc(NC(=O)c2ccc(N(Cc3ccc(C)cc3)S(C)(=O)=O)cc2)c1 | -26% | -3% | 8% | -15% | ? | 0%
COc1ccc(C(=O)N2CCC3(CCN(Cc4nccs4)CC3)CC2)cc1 | / | / | / | -19% | / | /
Cc1ccc(C(=O)Nc2ccc(C(=O)O)cc2NC(=O)c2ccc(C)cc2)cc1 | ? | 22% | 21µM* | / | ? | ?
Cc1cccc(NC(=O)c2ccco2)c1C | 2% | 0% | 0% | / | 6% | -3%
Nc1nc2sc3c(c2cc1C(=O)N1CCOCC1)CCCC3 | 3% | 10% | 17µM* | 4% | ? | 8%
Cc1cc(NC(=O)CON=C(N)CC(=O)Nc2ccccc2Cl)ccc1Br | 7% | -5% | 1% | / | 18% | 0%
COc1ccc(-c2nnc(N(C)C(=O)c3cccnc3)s2)cc1 | ? | ? | 13µM* | 16% | ? | ?
O=C1ON=C(c2ccccc2)/C1=C/c1ccco1 | 5% | 2% | ? | 12% | ? | 0%
COC(=O)Nc1nnc(COc2ccccc2)s1 | 0% | 1% | -15% | / | -4% | -1%
CCC(=O)N(Cc1cc2ccccc2[nH]c1=O)C(C)C | 23µM* | 16% | 0% | -34% | 0% | -4%
NC(=NC(=O)c1ccc(OC(F)(F)F)cc1)c1ccc(C(F)(F)F)cn1 | -3% | -12% | 1% | / | 15% | -3%
Cc1cc(C)c(CN2CCN(C(=O)Cn3cnc4c(NCc5ccccc5)ncnc43)CC2)c(C)c1 | 1% | / | / | / | 1µM* | /
O=C(Nc1ccc2nc[nH]c2c1)c1ccco1 | ? | ? | 19µM* | 8% | ? | 19%
Cc1cc(NC(=O)CCC(=O)N(c2cccc(F)c2)C(C(=O)NC2CCCC2)c2ccccc2)no1 (stereo not drawn) | -9% | -3% | 2% | / | ? | 1%
O=C(c1cc(-c2ccccc2Cl)nc2ccccc12)N1CCC1 | -1% | -2% | -2% | / | -1% | -8%
CCCCCCNC(=O)CCc1c(C)nc2nc(-c3cc(OC)cc(OC)c3)nn2c1C | / | / | 2% | 3% | / | /
O=C(c1[nH]nc2c1CCc1ccccc1-2)N1CCN(Cc2ccc3c(c2)OCO3)CC1 | -5%[9.26 µM] | -41% | 12% | / | 9.2µM* | -10%
CC1Cc2cc(/C=C3/SC(=S)NC3=O)ccc2O1 (stereo not drawn) | 11% | 4µM* | 2.7µM* | / | ? | ?
O=C(c1ccc2c(c1)OCCCO2)c1cccs1 | ? | 2.2µM* | 6.7µM* | 13µM* | ? | 1.1µM*
CCc1ccc(OC(=O)/C=C/c2ccco2)cc1 | 4% | 12% | 0.85µM* | / | ? | 16%
Cc1ccc(NC(=O)COC(=O)Cn2c(C)csc2=O)cc1C | -2% | 0% | -11% | 7% | 0% | 1%
COc1cccc(-c2sc3ccccc3c2-c2ccc(OCCN(C)C)cc2)c1 | -10% | / | / | / | ? | /
O=C(/C=C/c1ccco1)NCc1ccc2c(c1)OCO2 | 0% | -1% | ? | 12% | 3% | 4%
